Data from ChEMBL document CHEMBL1201862, “PubChem BioAssay data set” (2004).
Hit rate of the full screen: of about 220,000 compounds, about 16,000 (7.3%) were called active. Another 25% or so got no clear call; they are omitted. The rule behind the calls is not given here. The full list was thinned out, with actives kept by preference.

biological target: T1, Aldehyde dehydrogenase 1A1 (Homo sapiens) (UniProt P00352); assay: qHTS Assay for Inhibitors of Aldehyde Dehydrogenase 1 (ALDH1A1). [Related pubchem assays: 1030 (qHTS Validation Assay for Inhibitors of aldehyde dehydrogenase 1 (ALDH1A1))]; assay type: functional
T1 sequence (whole entry): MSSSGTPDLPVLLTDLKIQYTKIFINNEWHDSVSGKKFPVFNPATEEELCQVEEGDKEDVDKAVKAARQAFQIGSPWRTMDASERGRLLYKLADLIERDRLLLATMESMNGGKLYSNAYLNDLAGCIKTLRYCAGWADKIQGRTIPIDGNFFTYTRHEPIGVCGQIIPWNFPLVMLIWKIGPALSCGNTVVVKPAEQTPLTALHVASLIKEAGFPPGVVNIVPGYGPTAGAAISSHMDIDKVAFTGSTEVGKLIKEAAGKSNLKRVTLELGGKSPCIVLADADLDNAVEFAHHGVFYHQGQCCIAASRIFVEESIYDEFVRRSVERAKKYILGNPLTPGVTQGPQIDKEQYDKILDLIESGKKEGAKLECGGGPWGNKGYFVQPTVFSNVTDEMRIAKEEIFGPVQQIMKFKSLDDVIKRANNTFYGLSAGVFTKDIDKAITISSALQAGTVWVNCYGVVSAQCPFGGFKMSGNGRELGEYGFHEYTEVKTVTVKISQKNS

Potency, active:
CC(C)C1SC(N/N=C/c2ccco2)=NC1=O (centres undefined) 200 µM
CC(=O)OCc1ccccc1 20 µM
CCOC(=O)N1CCN(c2nc3ccccc3nc2C(C#N)C(=O)NCCc2ccccc2)CC1 (centres undefined) 398 µM
COc1ccc(N2CC(C(=O)OCC(=O)c3cccc(OC)c3)CC2=O)cc1 (centres undefined) 224 µM
O=C(c1no[n+]([O-])c1C(=O)c1csc2ccccc12)c1csc2ccccc12 3.55 µM
O=C(/C=C/c1ccc(Cl)cc1)c1cccs1 12.6 µM

Potency, inactive:
CCOC(=O)CN1C(=O)N[C@@H](c2cccc(C(F)(F)F)c2)C(C(=O)OC)=C1C
N#CC1=C(N)Oc2c(oc(CO)cc2=O)C12C(=O)Nc1ccc(Cl)cc12 (centres undefined)
O=C(Cn1c2ccccc2c(=O)c2cc([N+](=O)[O-])ccc21)Nc1ccccc1Cl
O=C(O)c1ccc2c(c1)CC(c1ccccc1)OC2=O (centres undefined)
O=C(N/N=C/c1ccc2c(c1)OCO2)c1ccc(Br)o1
C[C@@H]1C[C@H]2[C@@H]3C[C@H](F)C4=CC(=O)C=C[C@]4(C)[C@@]3(F)[C@@H](O)C[C@]2(C)[C@@]1(O)C(=O)CO
CCc1ccc(Oc2coc3cc(OCC(=O)Nc4cc(C)ccc4C)ccc3c2=O)cc1
CC(C(=O)NN=C(c1ccccc1)c1ccccc1)N1CCCC1 (centres undefined)
